# Measurements taken from PubChem BioAssay AID2081 (NMMLSC, 2009).
# The source made the active and inactive calls. No rule for the calls is given here.
# Target: Bcl-2-like protein 2 (Homo sapiens) (UniProt Q92843)
# Experiment: inhibitors of Bim binding to Bcl-W, confirmation, biochemical, multiplexed, bead-based flow cytometry, HTS hits (AID 2081)
# Chain of Bcl-2-like protein 2 (Homo sapiens) (Q92843 whole entry, looked up): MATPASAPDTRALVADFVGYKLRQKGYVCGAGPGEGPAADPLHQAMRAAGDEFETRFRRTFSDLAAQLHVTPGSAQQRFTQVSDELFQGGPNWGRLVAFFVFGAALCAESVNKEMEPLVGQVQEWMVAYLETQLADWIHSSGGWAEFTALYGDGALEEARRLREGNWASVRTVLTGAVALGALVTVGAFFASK
row,SMILES,outcome
1,O=C1NC(=O)C2(Cc3c(nc4ccccn4c3=O)N3CCCCCC32)C(=O)N1Cc1ccccc1 (configuration not stated),inactive
2,O=C1NC(=O)C(=Cc2ccc(-c3cc(Cl)ccc3[N+](=O)[O-])o2)C(=O)N1,inactive
